According to PubChem BioAssay (NCATS):
Inconclusive results are not listed. Entries that show only a call come without a potency. The source made the active and inactive calls. Calls follow the shape of the dose curve; as a rule, active = well fitted curve in the direction sought with a large enough effect; inconclusive = small, poorly fitted or top-dose-only effect, or another doubt; inactive = no such curve, though single readings can be large; an effect the other way counts as inactive or inconclusive.

Assays:
[1] = Confirmatory screen GU Rhodamine qHTS for Zika virus inhibitors qHTS (AID 1347157); also: nearly all actives have a fitted effect of over 70% in size; also: potency is read from the fitted curve at half-maximal effect
Outline: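 Percent inhibition came from the 15-min rise in Rhodamine110 fluorescence (1.5 microM substrate, ~15% conversion), normalized to no-inhibitor and no-enzyme wells and Hill-fitted. Unlinked protease, 25 nM, pH 8.0 Tris buffer; compounds up to 114 microM, 15-min preincubation.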

[2] = tested on: Zika virus NS2B-NS3 protease (unlinked complex); assay: Primary screen GU Rhodamine qHTS for Zika virus inhibitors: Unlinked NS2B-NS3 protease assay (AID 1347159); also: nearly all actives have a fitted effect of over 60% in size; also: potency is read from the fitted curve at half-maximal effect
Outline: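 Noncovalent NS2B hydrophilic domain/NS3 protease complex (25 nM final) in 10 mM Tris-HCl pH 8.0, 0.01% Tween 20, preincubated 15 min with compounds (up to 114 microM), then 1.5 microM Rhodamine110 substrate. Fluorescence change over 15 min fitted to 4-parameter Hill.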

[3] = tested on: Zika virus NS2B-NS3 protease (linked construct); assay: Primary screen NINDS Rhodamine qHTS for Zika virus inhibitors (AID 1347160); also: nearly all actives have a fitted effect of over 55% in size; also: potency is read from the fitted curve at half-maximal effect
Outline: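 Purified NS2B-NS3 protease with the NS2B hydrophilic domain joined by a flexible linker (25 nM) in 10 mM Tris-HCl pH 8.0, 0.01% Tween 20, preincubated 15 min at RT with compound; Rhodamine110 peptide substrate 1.5 µM; fluorescence change over 15 min; 4-parameter Hill fit.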

[4] = Confirmatory screen NINDS Rhodamine qHTS for Zika virus inhibitors (AID 1347161); also: nearly all actives have a fitted effect of over 60% in size; also: potency is read from the fitted curve at half-maximal effect
Outline: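 In 10 mM Tris-HCl pH 8.0 containing 0.01% Tween 20, linked NS2B-NS3 protease (25 nM final) is exposed to test compounds for 15 min. Cleavage of 1.5 microM Rhodamine110 substrate is tracked by fluorescence over 15 min.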

[5] = tested on: Zika virus NS2B-NS3 protease (linked); assay: 384 well plate NINDS AMC confirmatory qHTS for Zika virus inhibitors (AID 1347163); also: nearly all actives have a fitted effect of over 50% in size; also: potency is read from the fitted curve at half-maximal effect
Outline: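 Linked NS2B-NS3 protease (final 5 nM, 30 nM or 60 nM) was preincubated with compounds (final up to 1 mM) for ~15 minutes. Ac-VKTGKR-AMC substrate (final 30 microM) then reacted for 25 minutes at room temperature in the dark. Fluorescence (ex 355/em 460 nm) was normalized to no-enzyme and no-inhibitor controls.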

[6] = tested on: Zika virus NS2B-NS3 protease (linked construct); assay: 384 well plate NINDS Rhodamine confirmatory qHTS for Zika virus inhibitors (AID 1347164); also: nearly all actives have a fitted effect of over 65% in size; also: potency is read from the fitted curve at half-maximal effect
Outline: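 Compounds are incubated about 15 minutes with linked protease (5, 30 or 60 nM final). Rhodamine 110-tagged Ac-LKRR substrate (10 microM final) is added and fluorescence measured after 25 minutes.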

[7] = Vero cells viability qHTS for Zika virus inhibitors (AID 1347167)
Outline: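 Compounds were tested in concentration series on cells grown in DMEM containing 4% FBS. After 24 to 48 hours, cellular ATP was measured by luminescence with CellTiter Glo.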

[8] = tested on: Zika virus NS2B-NS3 protease; assay: Primary screen GU AMC qHTS for Zika virus inhibitors (AID 1347154); also: nearly all actives have a fitted effect of over 70% in size
Outline: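 Fluorogenic AMC-substrate cleavage by noncovalent NS2B-NS3 protease complex (25 nM, pH 8.0 Tris buffer with Tween 20) followed for 15 minutes at room temperature (~20% conversion). Percent inhibition from ex340/em450 signal change, fitted by 4-parameter Hill equation.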

Row | Compound | Potency [1] | Potency [2] | Potency [3] | Potency [4] | Potency [5] | Potency [6] | outcome [7] | Potency [8]
1 | CC1=C(C(=O)OC2CCCCC2)C(c2ccc([N+](=O)[O-])cc2)C2=C(CC(C)(C)CC2=O)N1 (stereo unspecified) | inactive | inactive | 31.6 µM (active) | inactive |  |  |  | 
2 | COc1ccc2cc(-c3cc(-c4cc(Cl)cc(Cl)c4)nn3C(C)c3ccc(C(=O)NCCC(=O)O)cc3)ccc2c1 (stereo unspecified) | 5.55 µM (active) | 2.24 µM (active) | inactive | 4.94 µM (active) |  |  |  | 
3 | O=C(O)c1cc(N(Cc2ccc(C3CCCCC3)cc2)C(=O)c2ccc(Oc3ccccc3)cc2)ccc1O | 1.75 µM (active) | 1.26 µM (active) | 2.82 µM (active) | 1.97 µM (active) | 1.41 µM (active) | inactive | inactive | 
4 | CCCCCCCOc1cc2c(cc1/C(C)=C/c1ccc(C(=O)O)cc1)C(C)(C)CCS2(=O)=O | 1.97 µM (active) | 1.78 µM (active) | 2.51 µM (active) | 1.97 µM (active) |  |  | inactive | 
5 | CCc1ccccc1OC[C@@H](O)CN[C@H]1CCCc2ccccc21 |  | inactive | inactive |  |  |  |  | inactive
6 | COc1cc(C[C@H]2C(=O)OC[C@@H]2Cc2ccc(OC)c(OC)c2)ccc1O |  | inactive | inactive |  |  |  |  | inactive
7 | CC#C[C@@H](CC(=O)O)c1ccc(OCc2cccc(-c3ccc(C(F)(F)F)cc3)c2)cc1 | 0.698 µM (active) |  | 1.58 µM (active) | 0.987 µM (active) | inactive | 5.62 µM (active) | inactive | 
8 | CN(C)CCCn1cc(C2=C(c3c[nH]c4ccccc34)C(=O)NC2=O)c2ccccc21 |  | inactive | inactive |  |  |  |  | inactive
9 | NC(=O)C[C@@H](N)C(=O)O |  |  |  |  |  |  |  | inactive
